# According to the supplement of paper PMC8007513:
# Structures can show the parent of a compound that is named as a salt. ± gives the standard error. Screen size: about 1,300 compounds; about 130 (10%) showed an effect of 50% or more. What follows is part of a selection rich in strong results, with near analogues and random picks from the rest.
# System: Trichoderma virens ATCC 9645
# Assay: growth yield (OD600) with compound + IPBC relative to untreated control; higher = less growth inhibition
# Conditions: compound concentration: 100 uM, IPBC concentration: 200 ng/ml
# Summary of the method: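 Trichoderma virens ATCC 9645 spores from 7-day potato dextrose agar plates were suspended in potato dextrose broth at 15,000 spores ml^−1. Aliquots of 100 μl with library compounds at 100 μM final, with or without a co-applied biocide at 200 ng ml^−1, were grown in 96-well plates at 30 °C. OD600 was read at 40 h and 72 h on a BioTek EL800. Growth is expressed relative to the control without either agent, as means of duplicate screens.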
Compound,growth yield (40 h) [%],growth yield (72 h) [%]
CCCN(CCC)S(=O)(=O)c1ccc(C(=O)O)cc1 [Probenecid] + CCCCNC(=O)OCC#CI [3-iodo-2-propynyl butylcarbamate (IPBC)],81.5 ± 4.9,86.1 ± 0.73
CCCNC(=O)NS(=O)(=O)c1ccc(Cl)cc1 [Chlorpropamide] + CCCCNC(=O)OCC#CI [3-iodo-2-propynyl butylcarbamate (IPBC)],93.7 ± 4.1,102 ± 2.2
CCn1cc(C(=O)O)c(=O)c2cc(F)c(N3CCNC(C)C3)c(F)c21 (configuration not stated) [Lomefloxacin hydrochloride] + CCCCNC(=O)OCC#CI [3-iodo-2-propynyl butylcarbamate (IPBC)],87.4 ± 8.3,96.3 ± 6.5
CCCc1nc(C(C)(C)O)c(C(=O)O)n1Cc1ccc(-c2ccccc2-c2nnn[nH]2)cc1 [Olmesartan] + CCCCNC(=O)OCC#CI [3-iodo-2-propynyl butylcarbamate (IPBC)],107 ± 1.3,104 ± 1.4
NC(=O)N1c2ccccc2C=Cc2ccccc21 [Carbamazepine] + CCCCNC(=O)OCC#CI [3-iodo-2-propynyl butylcarbamate (IPBC)],92.8 ± 1.9,93.8 ± 1.1
N=C(NCCCCCCNC(=N)NC(=N)Nc1ccc(Cl)cc1)NC(=N)Nc1ccc(Cl)cc1 [Chlorhexidine] + CCCCNC(=O)OCC#CI [3-iodo-2-propynyl butylcarbamate (IPBC)],4.61 ± 0.16,3.67 ± 0.32
OC(c1cc(C(F)(F)F)nc2c(C(F)(F)F)cccc12)C1CCCCN1 (configuration not stated) [Mefloquine hydrochloride] + CCCCNC(=O)OCC#CI [3-iodo-2-propynyl butylcarbamate (IPBC)],74.8 ± 4,103 ± 3.4
COC1=C(OC)C(=O)C(CCCCCCCCCCO)=C(C)C1=O [Idebenone] + CCCCNC(=O)OCC#CI [3-iodo-2-propynyl butylcarbamate (IPBC)],49.1 ± 8.1,73.9 ± 4.5
O=C(O)c1cccnc1Nc1cccc(C(F)(F)F)c1 [Niflumic acid] + CCCCNC(=O)OCC#CI [3-iodo-2-propynyl butylcarbamate (IPBC)],63.9 ± 2.9,85.2 ± 3.1
COc1ccc([C@@H]2Sc3ccccc3N(CCN(C)C)C(=O)[C@@H]2OC(C)=O)cc1 [Diltiazem hydrochloride] + CCCCNC(=O)OCC#CI [3-iodo-2-propynyl butylcarbamate (IPBC)],80.85 ± 0.48,88.4 ± 2.2
O=C(O)c1ccccc1Nc1cccc(C(F)(F)F)c1 [Flufenamic acid] + CCCCNC(=O)OCC#CI [3-iodo-2-propynyl butylcarbamate (IPBC)],29.1 ± 2.1,59.05 ± 0.32
CC(C)C[C@H](CN)CC(=O)O [Pregabalin] + CCCCNC(=O)OCC#CI [3-iodo-2-propynyl butylcarbamate (IPBC)],85.3 ± 0.79,89.14 ± 0.21
N=C(N)NC(=N)NCCc1ccccc1 [Phenformin hydrochloride] + CCCCNC(=O)OCC#CI [3-iodo-2-propynyl butylcarbamate (IPBC)],86.25 ± 0.48,92 ± 2.4
COc1cc2c(c(OC)c1OC)-c1ccc(OC)c(=O)cc1[C@@H](NC(C)=O)CC2 [Colchicine] + CCCCNC(=O)OCC#CI [3-iodo-2-propynyl butylcarbamate (IPBC)],88.5 ± 6.8,92.9 ± 1.7
CCCN(CCC)CCc1cccc2c1CC(=O)N2 [Ropinirole hydrochloride] + CCCCNC(=O)OCC#CI [3-iodo-2-propynyl butylcarbamate (IPBC)],84.8 ± 1.3,90.61 ± 0.42
Nc1nc(/C(=C/CC(=O)O)C(=O)N[C@@H]2C(=O)N3C(C(=O)O)=CCS[C@H]23)cs1 [Ceftibuten] + CCCCNC(=O)OCC#CI [3-iodo-2-propynyl butylcarbamate (IPBC)],92.4 ± 4.8,94 ± 3.1
O=C(OCCOCCO)c1ccccc1Nc1cccc(C(F)(F)F)c1 [Etofenamate] + CCCCNC(=O)OCC#CI [3-iodo-2-propynyl butylcarbamate (IPBC)],59.2 ± 1.4,94.4 ± 2.1
CCN(CC)C(=S)SSC(=S)N(CC)CC [Disulfiram] + CCCCNC(=O)OCC#CI [3-iodo-2-propynyl butylcarbamate (IPBC)],33.7 ± 3.8,92.4 ± 1.6
O=C(O)Cc1sc(-c2ccccc2)nc1-c1ccc(Cl)cc1 [Fentiazac] + CCCCNC(=O)OCC#CI [3-iodo-2-propynyl butylcarbamate (IPBC)],25.4,77.1 ± 16
C=CCC1(CC(C)C)C(=O)NC(=O)NC1=O [Butalbital] + CCCCNC(=O)OCC#CI [3-iodo-2-propynyl butylcarbamate (IPBC)],85.6 ± 1.4,93.2 ± 0.94
NC[C@@H]1O[C@H](O[C@H]2[C@@H](O)[C@H](O[C@@H]3[C@@H](O)[C@H](N)C[C@H](N)[C@H]3O[C@H]3O[C@H](CO)[C@@H](O)[C@H](O)[C@H]3N)O[C@@H]2CO)[C@H](N)[C@@H](O)[C@@H]1O [Paromomycin sulfate] + CCCCNC(=O)OCC#CI [3-iodo-2-propynyl butylcarbamate (IPBC)],84 ± 7.2,86.5 ± 2.2
O=C(O)Cc1ccc(-c2ccccc2)cc1 [Felbinac] + CCCCNC(=O)OCC#CI [3-iodo-2-propynyl butylcarbamate (IPBC)],56.2 ± 4.1,91.9 ± 4.6
CC(C)NC(=N)NC(=N)Nc1ccc(Cl)cc1 [Proguanil hydrochloride] + CCCCNC(=O)OCC#CI [3-iodo-2-propynyl butylcarbamate (IPBC)],92.8 ± 2.2,104 ± 1.8
CN[C@@H]1[C@@H](O[C@H]2O[C@H](CO)[C@@H](N)[C@H](O)[C@H]2O)OC2C[C@@H](N)[C@@H](O[C@H]3[C@H](O)[C@@H](O)[C@H](N)C[C@@H]3N)OC2[C@@H]1O (some centres not stated) [Apramycin] + CCCCNC(=O)OCC#CI [3-iodo-2-propynyl butylcarbamate (IPBC)],96.6 ± 4.1,97.1 ± 1.5
O=C(O)CCc1nc(-c2ccccc2)c(-c2ccccc2)o1 [Oxaprozin] + CCCCNC(=O)OCC#CI [3-iodo-2-propynyl butylcarbamate (IPBC)],72.7 ± 4.5,85.47 ± 0.73
CN(C)c1cc(NC(=O)CNC(C)(C)C)c(O)c2c1C[C@H]1C[C@H]3[C@H](N(C)C)C(O)=C(C(N)=O)C(=O)[C@@]3(O)C(O)=C1C2=O [Tigecycline] + CCCCNC(=O)OCC#CI [3-iodo-2-propynyl butylcarbamate (IPBC)],80.7 ± 3.5,79 ± 2
